A selection: hits, their analogues and other compounds. The true share with any hit is near 10%.
G9a block – qHTS Assay for Inhibitors of Histone Lysine Methyltransferase G9a; Histone-lysine N-methyltransferase EHMT2 (Homo sapiens), Q96KQ7; G9a H3K9 monomethylation, AlphaScreen, 2 h; Potency, µM (series often up to 102 µM), for inactives: at the highest dose activity, negative = inhibition, usual class: inhibitors; 350,000 tested, 8.8% active; also: potency is read from the fitted curve at half-maximal effect; nearly all actives have a fitted effect of over 75% in size
Target sequence (Q96KQ7 913-1193 limits assumed): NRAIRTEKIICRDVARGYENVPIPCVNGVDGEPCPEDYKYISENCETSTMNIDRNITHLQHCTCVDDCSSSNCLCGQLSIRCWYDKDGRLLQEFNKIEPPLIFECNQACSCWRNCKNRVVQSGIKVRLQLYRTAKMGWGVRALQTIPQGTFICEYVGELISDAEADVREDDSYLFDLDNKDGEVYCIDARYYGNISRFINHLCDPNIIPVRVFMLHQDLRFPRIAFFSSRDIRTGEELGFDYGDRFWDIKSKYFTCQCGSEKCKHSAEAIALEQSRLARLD
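G9a (20 nM) was preincubated 15 min with compound, then reacted 2 h at room temperature with 500 nM biotin-H3K9 peptide and 20 µM SAM. Monomethyl-H3K9 detected by AlphaScreen using anti-H3K9me1 antibody.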
VDR inhibitor – Inhibitors of the vitamin D receptor (VDR): qHTS; Vitamin D3 receptor (Homo sapiens), P11473; VDR-SRC2-3 peptide fluorescence polarization, 2 h; Potency, µM, for the others: max response, negative = inhibition, actives largely listed as inhibitors; 400,000 tested, 0.93% active; AID 504847, 2011; also: potency is read from the fitted curve at half-maximal effect
Target sequence (P11473 whole entry, looked up): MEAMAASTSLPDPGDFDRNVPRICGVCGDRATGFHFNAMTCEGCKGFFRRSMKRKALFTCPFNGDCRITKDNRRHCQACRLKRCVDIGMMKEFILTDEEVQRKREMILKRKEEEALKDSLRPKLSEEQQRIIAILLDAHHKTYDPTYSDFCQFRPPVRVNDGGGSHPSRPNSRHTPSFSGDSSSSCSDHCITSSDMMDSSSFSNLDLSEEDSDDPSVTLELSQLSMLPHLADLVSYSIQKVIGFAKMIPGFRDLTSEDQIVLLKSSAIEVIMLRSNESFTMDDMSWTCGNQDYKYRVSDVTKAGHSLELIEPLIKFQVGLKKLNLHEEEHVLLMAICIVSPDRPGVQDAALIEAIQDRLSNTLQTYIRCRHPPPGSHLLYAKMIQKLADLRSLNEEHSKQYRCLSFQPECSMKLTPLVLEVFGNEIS
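Reagent solutions, kept cold and dark, are dispensed first; compounds are then pinned in at 23 nl, plates briefly spun, and incubated 2 h at ambient temperature. Inhibition of VDR–SRC2-3 peptide binding is read by fluorescence polarization.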
PLK1 PBD inh – qHTS for Inhibitors of PLK1-PDB (polo-like kinase 1 - polo-box domain): Primary Screen; AID 720504, 2013; Potency, µM, for inactives: max response, negative = inhibition, most hits filed as inhibitors; Serine/threonine-protein kinase PLK1 (Homo sapiens), P53350; 360,000 tested, 2.8% active; Plk1 PBD binding of FITC phosphopeptide, fluorescence polarization; also: potency is read from the fitted curve at half-maximal effect; series mostly up to about 57 µM; nearly all actives have a fitted effect of over 65% in size
CCT modulator – High-Throughput Screening for Modulators of Cytosolic Chaperonin Activity | purified chaperonin ATPase assay, HTRF ADP detection, 30 min | activity change, % (no concentration beside the values), hits read low | 360,000 tested, 0.3% active; in the data active = activity change below about -30%
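Nucleotide hydrolysis assay: TRiC at 20–40 nM final (set by batch activity) with 10 uM ATP, 30 min at 37 °C, in presence of 76 uM compound. Detection by competitive ADP HTRF, 30 min ambient.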
Mm-Cpn inhibitor – Inhibitors of TCP-1 ring complex (TRiC) of Methanococcus maripaludis (MmCpn): qHTS | purified Mm-Cpn ATPase, ADP Transcreener TR-FRET | Potency, µM (series often up to 76.9 µM), for inactives: top-dose activity, negative = inhibition, hits mostly inhibitors | 330,000 tested, 0.031% active; also: potency is read from the fitted curve at half-maximal effect; nearly all actives have a fitted effect of over 80% in size
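Inhibition of chaperonin ATP hydrolysis is measured as reduced ADP production, detected by competitive TR-FRET in which signal falls with ADP. Final enzyme 25 nM and ATP 10 uM, reacted 30 min at 37°C.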
Sfp PPTase inh – qHTS Assay for Inhibitors of Bacillus subtilis Sfp phosphopantetheinyl transferase (PPTase). Biochemical Sfp PPTase activity, qHTS. Potency, µM, for the others: largest response in the series, negative = inhibition, most hits filed as inhibitors. 310,000 tested, 3.5% active;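 also: the enzyme is Sfp with the accession as filed and its product quenches rhodamine fluorescence; potency is read from the fitted curve at half-maximal effect; 0% = enzyme reaction without inhibitor and -100% = no enzyme wells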
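After 15 min at room temperature with compound, 15 nM Sfp received 5 uM rhodamine-CoA plus 12.5 uM BHQ-2-ybbR (50 mM Hepes pH 7.6, 10 mM MgCl2). Rate came from the fluorescence difference over 30 min, ex 525/em 598 nm.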
TbPYK confirm – qHTS of Trypanosoma Brucei Inhibitors: Confirmatory Assay for Cherry-picked Compounds; shares compounds with PLK1 PBD inh; recombinant TbPYK, Kinase-Glo ATP luminescence; Potency, µM (top dose mostly 76.9 µM), without a hit: at the highest dose activity change, negative = inhibition, actives largely listed as inhibitors; 890 tested, 67% active; AID 720569, 2013; also: potency is read from the fitted curve at half-maximal effect; nearly all actives have a fitted effect of over 70% in size
TbPYK ADP-Glo – qHTS of Trypanosoma Brucei Inhibitors: Orthogonal Assay for Cherry-picked Compounds | shares compounds with PLK1 PBD inh | recombinant TbPYK, ADP-Glo luminescence, 60 min | Potency, µM (series often up to 76.9 µM), without a hit: at the highest dose activity change, negative = inhibition, hits mostly inhibitors | 890 tested, 62% active; also: potency is read from the fitted curve at half-maximal effect; nearly all actives have a fitted effect of over 75% in size
An asterisk follows results filed as active; u = inconclusive; x = no result given; ! = a repeat was not active; [ ] = remark or other dose. Unless noted, calls follow the shape of the dose curve; as a rule, active = well fitted curve in the direction sought with a large enough effect; inconclusive = small, poorly fitted or top-dose-only effect, or another doubt; inactive = no such curve, though single readings can be large; an effect the other way counts as inactive or inconclusive. Unless noted, % is scaled to controls: 0 for no effect and ±100 for the full control effect.

SMILES	G9a block	VDR inhibitor	PLK1 PBD inh	CCT modulator	Mm-Cpn inhibitor	Sfp PPTase inh	TbPYK confirm	TbPYK ADP-Glo
O=C(NC(=S)NNC(=O)c1ccccc1[N+](=O)[O-])c1ccc(Br)cc1	8.9µM*	-22%	u	-1	-5%	79µM*	u	u
Cc1ccc(S(=O)(=O)NNC(=O)C2CCN(S(=O)(=O)c3ccc(C)cc3)CC2)cc1	77%[59 µM]	-1%	-7%	1	0%	16%	4%	-3%
CCOc1ccccc1CNC(=O)Cn1c(=O)c2cccn2c2ccc(F)cc21	-2%[59 µM]	11%	x	x	x	x	x	x
Cc1cc(C)cc(NC(=O)C2CCCN(c3nnc(C)c4c(C)n(-c5ccccc5)nc34)C2)c1 (stereo not given)	0%[59 µM]	7%	x	x	x	x	x	x
COc1ccc(CCNC(=O)/C=C/c2ccco2)cc1	x	89µM*	0%	-1	-1%	-61%	u	u
COc1ccc(S(=O)(=O)N(CC(=O)Nc2cc(Cl)ccc2C)Cc2ccccc2)cc1OC	1%[59 µM]	-5%	x	x	x	x	x	x
O=C(c1ccccc1)c1cc(Cl)ccc1N1C(=O)C=CC1=O	1.8µM*	25µM*	3µM*	1	2%	3.2µM*	5µM*	10µM*
Cc1ccc(Cn2c(SCC(=O)C(C)(C)C)nc3ccsc3c2=O)cc1	-1%[59 µM]	2%	x	x	x	x	x	x
CN(C)c1ccc(CN(C(=O)COc2ccccc2)C2CCS(=O)(=O)C2)cc1 (stereo not given)	u	-7%	-7%	-1	-1%	12%	x	x
Cc1cc(O)ccc1Nc1nc(-c2sc(N)nc2C)cs1	15%[59 µM]	-15%	u	3	0%	-3%	x	x
COc1ccc2oc(-c3cccc(NC(=O)c4cc([N+](=O)[O-])ccc4N4CCOCC4)c3)nc2c1	u	-13%	x	x	x	x	x	x
O=C(CCSCCC(=O)NCc1ccco1)NCc1ccco1	u	u	21µM*	3	-2%	16µM*	u	u
Cc1cccc(Cn2cc3c(=O)n(CC(=O)Nc4cccc(C)c4C)nc-3c3cc(F)ccc32)c1	-4%[59 µM]	11%	x	x	x	x	x	x
Cc1sc2ccccc2[n+]1CC(=O)O	u	22µM*	u	-1	-3%	2µM*	3.5µM*	13µM*
COc1ccc(C2C(=O)N(C3CCC(C)CC3)CC(=O)N2CCC2=CCCCC2)cc1OC (stereo not given)	-9%[59 µM]	18%	x	x	x	x	x	x
CC1=C(C#N)C(=O)NC(=O)/C1=C/c1ccc(-c2ccc(S(N)(=O)=O)cc2)o1	8.9µM*	25µM*	9.5µM*	-3	0%	79µM*	-17%	-22%
CCOC(=O)C1=C(C)N(c2ccccc2)C(=O)C1	5%[59 µM]	-4%	-8%	0	-3%	7%	x	x
Cc1cc(C)n2nc(CNC(=O)c3cccc(N(C)C)c3)nc2n1	4%[59 µM]	5%	x	x	x	x	x	x
N#Cc1ccc(CN2C(=O)c3ccccc3Sc3ccc(C(=O)OCc4ccco4)cc32)cc1	-7%[59 µM]	8%	x	x	x	x	x	x
CCOc1ccc(S(=O)(=O)N(C(=O)c2ccco2)c2cc3sc(=O)oc3c3ccccc23)cc1	1.4µM*	32µM*	u	-1	-10%	5.6µM*	u	u
CC(C)c1ccc(Nc2ncnc3c2c(-c2ccccc2)cn3-c2ccccc2)cc1	-5%[59 µM]	4%	x	x	x	x	x	x
Cc1ccc(O)c(N=Nc2ccccc2)n1	11µM*!	0%	-8%	-2	x	u	10µM*	15%
C=CCN1CCN(C(c2ccccc2)c2nnnn2CCC(C)C)CC1 (stereo not given)	50µM*	u	2.7µM*	-3	-2%	1%	4%	-4%
O=C(CSc1ccc(-c2nc3ccccc3[nH]2)cn1)N1CCN(C(=O)c2ccco2)CC1	u	u	30µM*	-2	-6%	-4%	u	u
COC(Cn1cc(C)c(=O)[nH]c1=O)OC	104%[59 µM]	-1%	-1%	-1	1%	-2%	x	x
SMILES	G9a block	VDR inhibitor	PLK1 PBD inh	CCT modulator	Mm-Cpn inhibitor	Sfp PPTase inh	TbPYK confirm	TbPYK ADP-Glo
COc1ccc(-n2c(COc3ccccc3)n[nH]c2=S)cc1	14%[0.501 µM]	0%	6%	0	0%	2%	x	x
Cc1ccccc1-c1cncnc1NCc1ccccc1	8%[0.501 µM]	-16%	x	x	x	-17%	x	x
COC(=O)c1cc(-c2ccc(C)o2)nc2ccccc12	u	79µM*	15µM*	-5	-2%[15.4 µM]	11µM*	u	u
CC(=O)C1=C(C)NC(SCC(=O)c2ccccc2)=C(C#N)C1CC(C)C (stereo not given)	u	-15%	-26%	-1	-5%	20µM*	u	40µM*
Cc1ccc(/C=C/C(=O)NC2CCCCCCC2)o1	1.8µM*	u	24µM*	-1	-1%	-117%	u	u
CCc1ccc(-n2nc(C)c3c(C)cc(=O)n(CC(=O)Nc4ccc(C(C)=O)cc4)c32)cc1	13%[59 µM]	0%	x	x	x	x	x	x
Oc1c(CN2CCOCC2)cc(CN2CCOCC2)c(O)c1CN1CCOCC1	x	10µM*	1.7µM*	0	x	x	1.4µM*	u
CCc1ccccc1NC(=O)C1CCCN(S(=O)(=O)c2ccc3[nH]c(=O)ccc3c2)C1 (stereo not given)	-33%[59 µM]	-9%	x	x	x	x	x	x
CNCCCC1c2ccccc2C=Cc2ccccc21	22%[59 µM]	0%	-11%	-1	1%[15.4 µM]	1%	x	x
Cn1c2ccccc2c2ccc3c(c21)C(=O)C=CC3=O	x	25µM*	12µM*	0	x	x	-28%	-21%
O=C(CSc1nc2sc3c(c2c(=O)n1-c1ccccc1)CCCC3)NCc1ccco1	-15%	-9%	-9%	-2	1%	-16%	x	x
CCc1cccc(NC(=O)c2ccc3c(c2)N(Cc2cccc(Cl)c2)C(=O)c2ccccc2S3=O)c1 (stereo not given)	-29%[59 µM]	4%	x	x	x	x	x	x
O=C(NCc1ccccc1F)C(=O)NCC(c1cccs1)S(=O)(=O)c1cccs1 (stereo not given)	23%[59 µM]	8%	x	x	x	x	x	x
S=C1SCN(Cc2ccccc2)CN1Cc1ccco1	x	x	12µM*	2	x	x	u	u

Assay outcomes (PubChem)
